Test results: PubChem BioAssay AID493240 (Broad Institute, 2011)
Screen size: about 1,300 compounds; about 270 (21%) were called active. Only a sample is shown. Entries with a potency or affinity are not part of this list. Unmarked numbers belong to inactive results. The rule behind the calls is not given here.

Experiment: cytotoxicity in parental SK-MEL-5 melanoma cells – cell-based, CellTiter-Glo, cherry-picked, set 3, orthogonal assay for MITF inhibitor project, dose response (AID 493240)
Conditions: SK-MEL-5 viability, ATP luminescence (CellTiter-Glo), 24 h; series mostly up to 35 µM; activity change, negative = viability loss: at the top concentration

SMILES | activity change, negative = viability loss
CCCC1=Nc2cc(C(=O)NCCN3CCCC3)ccc2Sc2ccccc21 | -42.8%
N#CC(C#N)=C1C=CC=CN1/C(=C\c1ccco1)C(=O)c1ccc(Cl)cc1 | -21.5%
O=C(Nc1ccc2c(c1)OCCO2)c1coc2ccccc2c1=O | 2.93%
O=C(NCc1ccccc1)NC1(C(=O)Nc2ccc3c(c2)OCCO3)CCCCC1 | 6.86%
COc1ccc(N(CC(=O)NCC2CCCO2)S(=O)(=O)c2ccccc2)cc1OC (centres undefined) | 5.1%
COc1ccc(/C=N/NC(=O)Cc2cccs2)cc1 | -10.2%
CCOC(=O)/C=c1\s/c(=C\c2ccc3cc(OC)ccc3c2)c(=O)n1CC(=O)NCC1CCCO1 (centres undefined) | -29.1%
CC(C)(C)C(=O)Cn1ncc(Br)c(Br)c1=O | 0.059%
Cn1cc(C(=O)CCl)c2ccccc21 | -42.3%
Cc1ccc2c(C(=O)CCl)c(C)[nH]c2c1 | -25.4%
COc1ccccc1N1C(=O)N(C(C)=O)C2C1Nc1ccccc1N2C (centres undefined) | -28.2%
Cc1cccc(OCc2nc3ccccc3n2C)c1 | 7.63%
Cc1nc(NC(=O)C2CC2)sc1C(=O)Nc1ccccc1Cl | 8.3%
CCOc1ccc(N=C(C)C2=C(O)c3ccccc3C2=O)cc1 | -3.12%
O=C(CC(=O)c1ccccc1)Nc1ccccc1 | 3.63%
CCCCOC(=O)Nc1ccc2c(C)cc(=O)oc2c1 | -13.8%
COc1cc(CN2CCC(Cc3ccccc3)CC2)cc(OC)c1OC | 1.19%
COc1ccc(S(=O)NC2CCCCC2)c(OC)c1C (centres undefined) | 2.77%
CCOC(=O)C1(Cc2cccc(OC)c2)CCCN(C(=O)CSC)C1 (centres undefined) | 4.52%
CC(C)(C)c1ccc(C(=O)N2CCCCCC2=O)cc1 | 13.2%
C=CC[n+]1c(-c2ccc(C)cc2)csc1Nc1ccc(NC(C)=O)cc1 | -13.5%
CC(C)(C)c1ccc(OCCCNCc2ccccc2)cc1 | -25.9%
O=C1c2ccccc2C(=O)N1CCOc1ccccc1 | 4.74%

SMILES | activity change, negative = viability loss
CCOC(=O)c1cc(-c2ccc(OC)cc2)n[nH]1 | -8.16%
COc1ccc(C(=O)Nc2ccc(C)cn2)c(OC)c1 | -36.4%
O=C(N/N=C/c1ccccn1)c1cc([N+](=O)[O-])cc([N+](=O)[O-])c1 | -4.85%
COc1ccc(C(C(=O)NC2CCCCC2)N(C(=O)CCl)c2ccc(OC)cc2)cc1 (centres undefined) | -18.5%
COc1ccc(N(C(=O)CCl)C(C(=O)NC2CCCCC2)c2cccnc2)cc1 (centres undefined) | 19.2%
O=C1c2ccccc2S(=O)(=O)N1Cc1nc2ccccc2s1 | -8.25%
CCn1c(C)cc(C(=O)CN2C(=O)c3ccccc3S2(=O)=O)c1C | -1.22%
CCCC(=O)NC(c1ccc(OC)c(OC)c1)c1cc(Cl)c2cccnc2c1O (centres undefined) | -19.8%
O=C(Nc1nc(-c2ccccn2)cs1)c1ccc(F)c(S(=O)(=O)N2CCOCC2)c1 | -3.17%
Cn1cc([N+](=O)[O-])c(C(=O)Nc2nc(-c3ccc(Cl)cc3)cs2)n1 | -38.5%
CC1CCCCC1NC(=O)/C(C#N)=C/C=C/c1ccccc1[N+](=O)[O-] (centres undefined) | -7.65%
OCC1OC(n2cnc3c(NCc4ccco4)ncnc32)C(O)C1O (centres undefined) | 1.75%
COc1cccc(/C=N/NC(=O)CN2CC(c3ccccc3)CC2=O)c1OC (centres undefined) | -15.3%
CCN1CCc2c(sc(NC(=O)c3ccc(S(=O)(=O)N4CCCCCC4)cc3)c2C(=O)NC)C1 | -6.08%
Cc1scc(C(=O)N/N=C/c2ccc([N+](=O)[O-])o2)c1C | -35%
O=[N+]([O-])c1ccc(Sc2cc[n+]([O-])c3ccccc23)c([N+](=O)[O-])c1 | -17.9%
Cc1ccc(SCCSc2ncccn2)cc1 | -15.8%
O=C(O)C1CCN(C(=O)OCc2ccccc2)CC1 | 4.11%
COc1cc(C2C(C#N)=C(N)Oc3cc(N(C)C)ccc32)cc2c1OCO2 (centres undefined) | -8.05%
O=C(O)c1cc2ccccc2c(N=Nc2cccnc2)c1O | -18.6%
Cc1cc(C)c2c(N)c3cccc(C)c3nc2n1 | -41.1%
CC(=O)Nc1ccc(-c2nc3ccccc3o2)cc1 | -3.83%
OCCNc1c2ccccc2nc2ccccc12 | -43.2%

SMILES | activity change, negative = viability loss
Cc1nn2c(N)c(-c3ccccc3)cnc2c1-c1ccccc1 | -3.35%
COc1ccc(-c2nc(-c3ccncc3)no2)cc1OC | 1%
C=Cc1ncc(OC)c2c1[nH]c1ccccc12 | -18.9%
Cc1ccc(NC(=O)CN(C)C(=O)Cn2ncc(Cl)c(Cl)c2=O)cc1 | -6.4%
O=C(/C=C/NNC(=O)c1ccccc1)c1ccc([N+](=O)[O-])cc1 | -16.6%
COc1ccc(/C=C/c2cc(C(F)(F)F)on2)cc1 | -11.9%
O=[N+]([O-])c1ccc(-n2nnnc2-c2ccccc2)c([N+](=O)[O-])c1 | -20.6%
Cc1cc(C(=O)N/N=C/c2ccc([N+](=O)[O-])o2)c(C)o1 | -26.1%
Cc1ccccc1OCC(=O)N/N=C/c1ccc([N+](=O)[O-])o1 | -32.6%
CCN(CC)S(=O)(=O)c1cccc(C(=O)N/N=C/c2ccc([N+](=O)[O-])o2)c1 | -3.68%
Cc1cc(C)cc(OCC(=O)N/N=C/c2ccc([N+](=O)[O-])o2)c1 | -22.6%
O=C(CNc1cccc([N+](=O)[O-])c1)N/N=C/c1ccc([N+](=O)[O-])o1 | -37.9%
O=C(N/N=C/c1ccc([N+](=O)[O-])o1)c1cc2ccccc2o1 | -13.3%
Cc1ccc(OCC(=O)N/N=C/c2ccc([N+](=O)[O-])o2)cc1 | -5.93%
O=C(CNc1ccc2ccccc2c1)N/N=C/c1ccc([N+](=O)[O-])o1 | -26.6%
O=c1c2ccccc2cnn1CCOc1ccccc1 | -38.8%
CC(C)c1nnc(NC(=O)CCC2CCCCC2)s1 | 6.44%
c1cc(CSc2nnc(-c3ccc4c(c3)OCO4)o2)ccn1 | -27%
COCCNC(=O)/C(C#N)=C/c1cccc(/C=C(\C#N)C(=O)NCCOC)c1 | -33.3%
Cc1ccc(C2=NN(C(=O)CCl)C(c3cccs3)C2)o1 (centres undefined) | -37.2%
Cc1ccc([N+](=O)[O-])cc1N1C(=O)CS/C1=N\NC(=O)c1cccnc1 | -3.24%
CC(=O)COc1ccc2cc(-c3ccccc3)c(=O)oc2c1 | -2.9%
O=[N+]([O-])c1ccccc1OCCOc1ccccc1[N+](=O)[O-] | -0.336%

SMILES | activity change, negative = viability loss
CCOC(=O)C1(Cc2ccccc2)CCCN(CCCn2cccn2)C1 (centres undefined) | 8.95%
CN(Cc1ccccc1)C1=CC(=[N+]2CCCCC2)CC(C)(C)C1 | -35.9%
O=C(NCCNc1ccccc1[N+](=O)[O-])c1cc(F)c(F)cc1Cl | -1.52%
N#CC(C#N)=C1C=CC=CN1/C(=C\c1ccco1)C(=O)c1ccc(Br)cc1 | -43%
CC(C)N1C(=O)S/C(=C\c2ccc(-c3ccc(Cl)c(C(=O)O)c3)o2)C1=O | -8.81%
Cc1cn(CCC(=O)Nc2ccccc2N2CCOCC2)c2ccccc12 | 2.75%
Clc1cccc(-c2nc(-c3ccccn3)no2)c1 | -33.1%
Fc1ccccc1-c1nc(-c2ccncc2)no1 | 0.869%
C/C(=N/NC(=O)C(O)(c1ccccc1)c1ccccc1)c1ccc([N+](=O)[O-])o1 | -18.4%
O=C(Nc1ccc2nc3n(c(=O)c2c1)CCCC3)c1cc([N+](=O)[O-])ccc1F | -36.5%
O=C(c1ccc([N+](=O)[O-])s1)N1CCN(c2ccccn2)CC1 | -4.49%
CCN(CC(=O)Nc1ccc2c(c1)OCCO2)C(=O)c1ccc([N+](=O)[O-])s1 | 0.045%
Cc1c(C#N)c(NC(=O)CCl)n(Cc2cccs2)c1C | -21.3%
O=C(/C=C/c1ccc2c(c1)OCO2)N1CCCCC1 | -8.83%
Cc1ccccc1NCc1nc2ccccc2n1C | -26.3%
O=C(NCC1CCCO1)c1cc(-c2ccc(Cl)cc2Cl)on1 (centres undefined) | -0.7%
O=C(NC(=S)NCc1ccccc1)c1ccccc1 | -7.22%
Cc1ccc(C(=O)N/C(=C\c2ccc(-c3ccccc3[N+](=O)[O-])o2)C(=O)NCCN(C)C)cc1 | -11%
CCOc1ccc2cc(C#N)c(SCC(=O)OC)nc2c1 | -0.011%
Cc1ccc2nc(-c3ccncc3)[nH]c2c1 | -7.63%
Cn1nnnc1Sc1ncnc2scc(-c3cccc(F)c3)c12 | -1.07%
CN(C)c1ccc(-n2cccc2/C=C/[N+](=O)[O-])cc1 | -40.2%
Cc1ccc(/C=c2/sc3n(c2=O)CCCN=3)o1 | -1.78%

SMILES | activity change, negative = viability loss
Cc1ccc(C(=O)NC2=NCCS2)cc1Cl | -9.15%
Nc1nnc(/C=C/c2ccccc2Cl)s1 | 3.2%
CC1CCN(Cc2nc(-c3ccc(Cl)cc3)no2)CC1 | -6.13%
COc1cc(CN2CCC(C(=O)NCCC(C)C)CC2)ccc1OCc1ccccc1 | -4.88%
CCOC(=O)N1CCC(NC(=O)C2CCCN(Cc3nc(-c4cccc(C)c4)oc3C)C2)CC1 (centres undefined) | -18.6%
CC(C)c1ccc(C(=O)Nc2cccnc2)cc1 | 3.56%
Cc1cccc(NC(=O)c2cnn(-c3ccccc3)c2C)c1C | -9.37%
CCOc1ccccc1NC(=O)C1C2CCC(O2)C1C(=O)O (centres undefined) | 11.8%
N#Cc1c(NC(=O)CSc2ncn[nH]2)sc2c1CCCCC2 | -22.5%
COC(=O)c1ccc(COc2ccc(C)cc2[N+](=O)[O-])o1 | -9.13%
O=C(Nc1ccccc1N1CCOCC1)c1ccc([N+](=O)[O-])s1 | -22.3%
Cc1ccc(NC(=O)c2cc(N3C(=O)C=CC3=O)ccc2N2CCOCC2)cc1Cl | -17.8%
CCOC(=O)c1ccc(NC(=O)CC2SCCNC2=O)cc1 (centres undefined) | -5.27%
CCCOc1ccc(C(=O)Nc2ccc3c(c2)OCCO3)cc1 | -8.17%
CCOC(=O)c1ccc(NC(=O)c2ccnn2C)cc1 | -12.7%
Cc1ccc(NC(=O)c2ccc([N+](=O)[O-])o2)cc1S(=O)(=O)N1CCOCC1 | -28.5%
Cc1ccc(NC(=O)c2ccc(OCC3CCCO3)cc2)c(C)c1 (centres undefined) | 1.58%
O=C(Nc1ccc(N2CCOCC2)cc1)c1cnsn1 | -19.4%
C=CCC(Nc1ccccc1)C12C=CC(O1)C(C(=O)OC)=C2C(=O)OC (centres undefined) | -37.9%
Cc1ccc(N2C(=O)c3ccc(N)cc3C2=O)cc1C | -0.496%
S=c1[nH]nc(-c2ccco2)n1/N=C/C(Cl)=C/c1ccccc1 | -1.61%
CCCCC1C(=O)N(c2ccccc2)N(c2ccc(O)cc2)C1=O (centres undefined) | -9.02%
